Reference: the antibiotic and cytotoxicity screens of Wong et al. (2023)
The whole screen tested about 39,000 compounds, of which about 3,300 (8.5%) were called active. The entries come from a sample that favours actives as a whole.

tested on: HepG2; assay: cytotoxicity call (relative viability < 0.9); details: 10 µM

Structure (SMILES) | cytotoxicity call
Cc1c(C)c2c(c(C)c1OC(=O)CCC(=O)O)CC[C@@](C)(CCC[C@H](C)CCC[C@H](C)CCCC(C)C)O2 | inactive
C[C@H]1CCCCO[C@H](CN(C)Cc2ccncc2)[C@@H](C)CN([C@@H](C)CO)C(=O)c2cc(NC(=O)Nc3ccc(C(F)(F)F)cc3)ccc2O1 | active
Cc1ccc(S(=O)(=O)NCCC(=O)N2CCOCCOCCOCC2)cc1 | inactive
COc1ccc(NC(=O)Nc2ccc3c(c2)C(=O)N([C@@H](C)CO)C[C@@H](C)[C@@H](CN(C)Cc2ccc(C(F)(F)F)cc2)O3)cc1 | active
CCN(CC)CCOC(=O)c1ccc(N)cc1.Cl | inactive
Cc1cccc(S(=O)(=O)N2C[C@H](O)COC[C@@H]3O[C@@H](CC(=O)NCCCN4CCOCC4)CC[C@H]32)c1 | inactive
O=C(C[C@@H]1CC[C@H](NC(=O)CN2CCOCC2)[C@@H](CO)O1)NC1CCC1 | inactive
C[C@@H]1CN([C@H](C)CO)C(=O)c2cc(NC(=O)Cn3cnnn3)ccc2O[C@@H]1CN(C)Cc1ccc(C(=O)O)cc1 | inactive
C[C@H](CO)N1C[C@H](C)[C@@H](CN(C)Cc2ccc(Cl)c(Cl)c2)Oc2ccc(NC(=O)Nc3ccc(F)cc3)cc2C1=O | inactive
CC(C)=CCCC(C)(O)C1CC=C(C)CC1 (stereo not drawn) | active
C[C@@H]1CCCCO[C@H](CN(C)Cc2ccc3c(c2)OCO3)[C@H](C)CN([C@@H](C)CO)C(=O)c2cc(NC(=O)Nc3cccc4ccccc34)ccc2O1 | active
C[C@@H]1CCCCO[C@H](CN(C)C(=O)Nc2cccc3ccccc23)[C@H](C)CN([C@@H](C)CO)C(=O)c2cc(NC(=O)C3CCCCC3)ccc2O1 | inactive
COc1ccc(NC(=O)N(C)C[C@H]2Oc3ccc(NC(=O)CCN4CCOCC4)cc3C(=O)N([C@H](C)CO)C[C@@H]2C)cc1 | inactive
Cc1ccc(S[C@]2(C(=O)NCc3ccccc3)CC(=O)N(C3CCCCC3)[C@@H]2c2ccc(CO)cc2I)cc1 | inactive
C[C@@H]1O[C@@H](OC[C@H]2O[C@@H](OCCc3ccccc3)[C@H](O)[C@@H](O)[C@@H]2O)[C@H](O)[C@H](O)[C@H]1O | inactive
COc1ccc(S(=O)(=O)N(C)C[C@H]2Oc3ncc(C#CC4(O)CCCC4)cc3C(=O)N([C@@H](C)CO)C[C@H]2C)cc1 | inactive
C[C@H](CO)N1C[C@H](C)[C@@H](CN(C)Cc2ccc(Oc3ccccc3)cc2)Oc2ccc(NC(=O)CCCN(C)C)cc2C1=O | inactive
C[C@@H]1CN([C@H](C)CO)C(=O)c2cc(NC(=O)c3ccncc3)ccc2O[C@@H](C)CCCCO[C@H]1CN(C)S(=O)(=O)c1cn(C)cn1 | inactive
COc1ccc(S(=O)(=O)Nc2cccc3c2O[C@@H](CN(C)C(=O)Nc2cccc4ccccc24)[C@H](C)CN([C@H](C)CO)C3=O)cc1 | inactive
C[C@H]1CN([C@@H](C)CO)C(=O)c2cc(NC(=O)Cc3cn(C)c4ccccc34)ccc2O[C@H]1CN(C)C(=O)Nc1ccc(C(F)(F)F)cc1 | inactive
COc1ccc(NC(=O)Nc2ccc3c(c2)CC(=O)N([C@@H](C)CO)C[C@H](C)[C@H](CN(C)Cc2ccc(-c4ccccc4)cc2)O3)cc1 | active
CNC(=O)C[C@@H]1CC[C@@H]2[C@H](COC[C@@H](O)CN2C(=O)c2ccccn2)O1 | inactive
C[C@H]1CN([C@@H](C)CO)C(=O)Cc2cc(NC(=O)NC3CCCCC3)ccc2O[C@@H]1CN(C)Cc1ccc(Oc2ccccc2)cc1 | inactive

Structure (SMILES) | cytotoxicity call
C[C@H](CO)N1C[C@H](C)[C@@H](CN(C)S(=O)(=O)c2cn(C)cn2)Oc2ccc(NC(=O)CCN3CCOCC3)cc2C1=O | inactive
CN1CCN(C(=O)Cn2cc(-c3ccc(C(=O)NO)cc3)nn2)CC1 | inactive
Cc1noc(C)c1S(=O)(=O)Nc1ccc2c(c1)C(=O)N([C@H](C)CO)C[C@@H](C)[C@H](CN(C)Cc1ccc(C(F)(F)F)cc1)OCCCC[C@@H](C)O2 | inactive
CCCN(C)C[C@H]1OCCCC[C@@H](C)Oc2ccc(NC(=O)c3ccccc3)cc2C(=O)N([C@H](C)CO)C[C@H]1C | inactive
O=C(C[C@H]1CC[C@H](NC(=O)c2cccnc2)[C@H](CO)O1)NCCN1CCCCC1 | inactive
C[C@H]1CN([C@@H](C)CO)C(=O)c2cccc(NC(=O)C3CC3)c2O[C@H]1CN(C)S(=O)(=O)c1ccc(F)cc1 | inactive
Cc1noc(C)c1NC(=O)Nc1ccc2c(c1)C(=O)N([C@H](C)CO)C[C@H](C)[C@@H](CN(C)S(=O)(=O)c1ccc(F)cc1)OCCCC[C@@H](C)O2 | inactive
C[C@@H]1CN([C@H](C)CO)C(=O)Cc2cc(NS(=O)(=O)c3ccc(F)cc3)ccc2O[C@H]1CN(C)S(=O)(=O)c1cccs1 | inactive
C[C@@H]1CN([C@@H](C)CO)C(=O)c2cc(NC(=O)CCCN(C)C)ccc2O[C@@H]1CN(C)S(=O)(=O)c1ccccc1 | inactive
N[C@@H](CSCc1ccccc1Cl)C(=O)O | inactive
COc1ccc(C#Cc2ccc3c(c2)[C@]2(C(=O)N3)[C@H](C(N)=O)[C@H]3C(=O)O[C@H](c4ccccc4)[C@H](c4ccccc4)N3[C@@H]2c2ccccc2OCCO)cc1 | active
COc1ccc2c3c([nH]c2c1)[C@H](CO)N(C[C@]13CCN(CC1)C(=O)Nc1ccccc1)C(=O)Nc1ccc(cc1)F | active
C[C@H]1CN([C@@H](C)CO)C(=O)c2cccc(NC(=O)Nc3ccc(C(F)(F)F)cc3)c2O[C@H]1CN(C)C(=O)Nc1ccc(F)cc1 | active
C[C@@H]1CN([C@H](C)CO)C(=O)Cc2cc(NC(=O)Nc3ccc(C(F)(F)F)cc3)ccc2O[C@H]1CN(C)S(=O)(=O)c1ccc(Cl)cc1 | inactive
C[C@H](CO)N1C[C@H](C)[C@H](CN(C)Cc2ccc(C(F)(F)F)cc2)OCCCC[C@H](C)Oc2ccc(NC(=O)Nc3ccc(C(F)(F)F)cc3)cc2C1=O | active
Cc1cccnc1[C@@H](NC(=O)C1CCN(CCOc2ccc(Cl)cc2Cl)CC1)c1ccc(F)cc1 | inactive
COc1ccc(S(=O)(=O)N(C)C[C@H]2OCc3cn(nn3)CCCC(=O)N([C@H](C)CO)C[C@H]2C)cc1 | inactive
COc1ccc2c(c1OC)C(=O)OC2C1c2c(cc3c(c2OC)OCO3)CCN1C.Cl (stereo not drawn) | active
C[C@H](CO)N1C[C@H](C)[C@H](CN(C)C(=O)Nc2cccc3ccccc23)Oc2ccc(NS(=O)(=O)c3ccc(Cl)cc3)cc2CC1=O | inactive
COc1ccc(-c2cc(=O)c3c(O)cc(O[C@@H]4O[C@H](CO[C@@H]5O[C@@H](C)[C@H](O)[C@@H](O)[C@H]5O)[C@@H](O)[C@H](O)[C@H]4O)cc3o2)cc1O | inactive
CC(C)(O)C#Cc1cccc(-c2nc(C(=O)Nc3ccc(-c4ccccc4)cc3)cc3c2[C@@H](CCO)N(S(=O)C(C)(C)C)C3)c1 (stereo partly drawn) | active
C[C@H]1CNC(=CC(=O)c2ccccc2)C(=O)N1 | inactive
CN1C(=O)c2cc(NC(=O)C3CCOCC3)ccc2OC[C@H]2O[C@H](CC(=O)NCc3ccccc3F)CC[C@@H]21 | inactive
